Measured values as given in PubChem BioAssay (NCATS).
Unmarked numbers belong to inactive results. Records with an inconclusive call do not appear. Where a call stands in place of a potency, no number is given. Calls of active or inactive are those of the source. Unless noted, the call rests on the fitted dose curve; in most records, active means well fitted curve in the direction sought with a large enough effect; inconclusive means small, poorly fitted or top-dose-only effect, or another doubt; inactive means no such curve, though single readings can be large; an effect the other way counts as inactive or inconclusive.

Tests used:
[1] = target: Cytochrome P450 1A2 (Homo sapiens) (UniProt P05177); assay: p450-cyp1a2 (AID 410; calls by dose curve; further: potency means the concentration at half of the fitted maximal effect)
Chain of Cytochrome P450 1A2 (Homo sapiens) (P05177 whole entry, looked up): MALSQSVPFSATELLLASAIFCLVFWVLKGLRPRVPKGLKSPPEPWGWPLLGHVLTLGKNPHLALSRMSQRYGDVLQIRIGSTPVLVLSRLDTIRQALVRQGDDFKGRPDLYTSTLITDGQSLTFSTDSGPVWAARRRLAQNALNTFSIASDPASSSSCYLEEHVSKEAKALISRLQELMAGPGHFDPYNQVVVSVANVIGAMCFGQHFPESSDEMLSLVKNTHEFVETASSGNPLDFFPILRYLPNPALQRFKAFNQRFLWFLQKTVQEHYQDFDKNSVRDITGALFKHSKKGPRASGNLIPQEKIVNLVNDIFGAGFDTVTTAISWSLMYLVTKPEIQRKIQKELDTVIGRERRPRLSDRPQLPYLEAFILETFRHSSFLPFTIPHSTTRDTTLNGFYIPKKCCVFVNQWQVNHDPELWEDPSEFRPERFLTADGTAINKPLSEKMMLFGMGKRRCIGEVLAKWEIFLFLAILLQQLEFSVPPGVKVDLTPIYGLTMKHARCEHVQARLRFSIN
Summary of the method: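 Read-out is luminescence from luciferin produced by CYP1A2 demethylation of Luciferin-ME (100uM, at Km). Detection reagent stopped the 60 min NADPH-dependent reaction; signals were normalized to 57 uM furafylline.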

[2] = Stat Signaling Pathway (AID 446; active means well fitted curve in either direction with a large enough effect, not every such curve was filed as active;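 further: ME-180 cervical cancer cells given 40 pM IL-6 alongside compound; SIE-controlled beta-lactamase reporter measured as 460/530 nm FRET emission ratio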); conditions: ME-180 (cervical carcinoma) SIE beta-lactamase reporter, IL-6 stimulated, 5 h; at 38 µM (top of the series)
Summary of the method: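 Emission at 460 and 530 nm (excitation 405 nm) reports SIE-controlled beta-lactamase in ME-180 cells. Cells received compound with 40 pM IL-6 for 5 hrs at 37 C; data scaled between 300 pM IL-6 and 125 nM JAK-inhibitor controls.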

[3] = target: Cytochrome P450 3A4 (Homo sapiens) (UniProt P08684); assay: qHTS Assay for Activators of Cytochrome P450 3A4 (AID 885); further: nearly all actives have a fitted effect of over 65% in size
Chain of Cytochrome P450 3A4 (Homo sapiens) (P08684 whole entry, looked up): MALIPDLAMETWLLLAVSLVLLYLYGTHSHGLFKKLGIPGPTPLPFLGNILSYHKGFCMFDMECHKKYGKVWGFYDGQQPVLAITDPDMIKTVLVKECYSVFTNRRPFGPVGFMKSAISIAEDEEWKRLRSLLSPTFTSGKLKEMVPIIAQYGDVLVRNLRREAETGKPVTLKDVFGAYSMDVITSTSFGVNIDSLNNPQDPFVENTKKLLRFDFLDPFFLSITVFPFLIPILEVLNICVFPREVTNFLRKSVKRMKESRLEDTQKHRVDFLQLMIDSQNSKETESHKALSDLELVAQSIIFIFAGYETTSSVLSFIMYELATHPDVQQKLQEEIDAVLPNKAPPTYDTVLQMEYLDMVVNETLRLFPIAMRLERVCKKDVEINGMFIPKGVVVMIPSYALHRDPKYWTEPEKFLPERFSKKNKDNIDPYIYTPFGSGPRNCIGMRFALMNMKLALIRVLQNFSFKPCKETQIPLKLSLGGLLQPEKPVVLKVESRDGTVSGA
Summary of the method: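 Activators are scored by enhanced luminescence from CYP3A4 conversion of luciferin-PPXE (25uM, equal to KM) to luciferin, after 60 min at RT with an NADPH-regenerating system.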

[4] = target: Pyruvate kinase (Leishmania mexicana) (UniProt Q27686); assay: qHTS Validation Assay for Inhibitors of Leishmania Mexicana Pyruvate Kinase (AID 945)
Chain of Pyruvate kinase (Leishmania mexicana) (Q27686 2-499 E452W): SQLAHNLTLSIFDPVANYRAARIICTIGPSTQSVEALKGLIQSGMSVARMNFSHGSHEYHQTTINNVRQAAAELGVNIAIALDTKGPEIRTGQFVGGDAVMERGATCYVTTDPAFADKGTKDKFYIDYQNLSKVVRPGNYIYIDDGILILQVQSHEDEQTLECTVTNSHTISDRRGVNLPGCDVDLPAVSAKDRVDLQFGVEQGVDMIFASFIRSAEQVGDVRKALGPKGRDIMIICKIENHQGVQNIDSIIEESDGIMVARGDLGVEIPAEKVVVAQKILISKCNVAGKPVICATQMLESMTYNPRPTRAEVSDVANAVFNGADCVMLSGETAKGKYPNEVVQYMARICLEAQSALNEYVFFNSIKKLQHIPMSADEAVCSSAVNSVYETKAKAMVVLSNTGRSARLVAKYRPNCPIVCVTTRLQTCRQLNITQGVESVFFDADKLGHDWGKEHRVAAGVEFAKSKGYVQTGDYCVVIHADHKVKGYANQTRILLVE
Summary of the method: (§1)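 Read-out: luminescence from PKLight stop/detection reagent, data normalized to DMSO. Reaction: 0.2 nM E451W LmPYK, 0.5 mM PEP, 0.1 mM ADP, pH 7.2, 1 h room temperature.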

[5] = Validation of Assay for Modulators of Lamin A Splicing (AID 1459; active means well fitted curve in the direction sought with a large enough effect in the signal ratio; the % refers to the signal ratio;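 further: cells exposed to compound for two days before reading; ratio rise marks activators and ratio drop marks inhibitors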)
Summary of the method: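 S3 HeLa stably expressing lamin A-EGFP splicing minigene and DsRed2, 600 cells/well in Opti-MEM with 2% FBS, treated 48 h at 37C; laser-scanning cytometry gives GFP/RFP total intensity ratio; ancitabine positive control, 0.5% DMSO vehicle.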

[6] = qHTS for differential inhibitors of proliferation of Plasmodium falciparum line W2 (AID 1883); conditions: Potency: Plasmodium falciparum W2 proliferation inhibition;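 further: potency means the concentration at half of the fitted maximal effect; parasites grown with compound for 72 h before lysis and staining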
[7] = target: Ferritin light chain (Equus caballus) (UniProt P02791); assay: qHTS Validation Assay for Identification of Novel General Anesthetics (AID 2323)
Chain of Ferritin light chain (Equus caballus) (P02791 2-175 limits assumed): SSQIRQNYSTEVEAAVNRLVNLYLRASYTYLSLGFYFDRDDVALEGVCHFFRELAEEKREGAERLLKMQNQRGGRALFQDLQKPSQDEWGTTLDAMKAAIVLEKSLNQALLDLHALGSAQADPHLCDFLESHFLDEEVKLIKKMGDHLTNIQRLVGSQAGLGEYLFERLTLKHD
Summary of the method: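 Horse-spleen apoferritin (10 uM) in PBS with 50% saturated 1-aminoanthracene; compounds pin-transferred, 10 min at room temperature. Fluorescence read at 380/535 nm, normalized to free 1-AMA and 1-AMA/apoferritin values; four-parameter Hill fit.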

[8] = qHTS Validation Assay to Find Inhibitors of Chronic Active B-Cell Receptor Signaling (AID 485345; active means well fitted curve in the direction sought with a large enough effect in the main read-out, with a control signal flat, not every such curve was filed as active)
Summary of the method: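 TMD8 ABC-DLBCL cells with dox-inducible green luciferase–IκBα fusion and red native luciferase; compounds 46 uM–3 nM, 4 h at 37C with doxycycline in 0.5% FBS IMDM. Green/red ratio normalized to basal and 10 uM MG-132.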

[9] = Quantitative high throughput screen for delayed death inhibitors of the malarial parasite plastid, 96 hour incubation (AID 488745); further: nearly all actives have a fitted effect of over 70% in size
Summary of the method: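 Two-generation (96 h) exposure of luciferase-reporter P. falciparum in erythrocytes, 2% hematocrit, 0.1% parasitemia final, 37 C, 5% CO2, RPMI 1640 with 0.5% Albumax. Growth inhibition scored by reduced luminescence.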

[10] = target: Pyruvate kinase (Leishmania mexicana) (UniProt Q27686); assay: qHTS Validation Assay for Activators of Leishmania Mexicana Pyruvate Kinase (AID 959)
Summary of the method: as §1

[11] = target: RecQ-like DNA helicase BLM (Homo sapiens) (UniProt P54132); assay: qHTS Validation Assay for Inhibitors of Bloom's syndrome helicase (BLM) (AID 2364); further: potency means the concentration at half of the fitted maximal effect
Summary of the method: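 BLM 50 nM in 25 mM Tris-HCl pH 8.0, 5 mM NaCl, 2 mM MgCl2, 1 mM DTT, 0.01% Tween-20, 2.5 ug/ml poly(dI-dC); 15 min cpd preinc, RT. Start: 200 nM forked DNA + 2 mM ATP (final). TAMRA read, 2 reads 2 h apart.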

[12] = target: ATP-dependent 6-phosphofructokinase (Trypanosoma brucei brucei) (UniProt O15648); assay: qHTS Validation Assay to Find Inhibitors of T. brucei phosphofructokinase (AID 485368); further: potency means the concentration at half of the fitted maximal effect
Chain of ATP-dependent 6-phosphofructokinase (Trypanosoma brucei brucei) (O15648 whole entry, looked up): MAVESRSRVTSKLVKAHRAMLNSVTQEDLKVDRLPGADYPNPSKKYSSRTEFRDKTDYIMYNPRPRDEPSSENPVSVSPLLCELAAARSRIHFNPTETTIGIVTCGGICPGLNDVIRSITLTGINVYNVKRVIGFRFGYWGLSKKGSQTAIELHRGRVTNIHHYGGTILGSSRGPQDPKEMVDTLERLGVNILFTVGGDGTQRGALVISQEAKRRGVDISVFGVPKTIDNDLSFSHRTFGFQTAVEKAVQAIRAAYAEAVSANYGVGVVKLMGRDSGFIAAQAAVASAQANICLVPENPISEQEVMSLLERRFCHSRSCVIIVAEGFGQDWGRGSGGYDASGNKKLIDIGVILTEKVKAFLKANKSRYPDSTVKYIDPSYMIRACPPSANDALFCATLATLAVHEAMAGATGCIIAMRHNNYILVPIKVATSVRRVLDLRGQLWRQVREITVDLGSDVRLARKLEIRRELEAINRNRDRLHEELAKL
Summary of the method: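 qHTS format, up to 57 uM. PFK 1.25 nM; F6P 0.5 mM; ATP 0.1 mM; 5 mM MgCl2, 0.01% Tween20, 0.1% BSA; 0.1 M TEA pH 8.0; 45 min RT; ADP-Glo readout; no-enzyme control = full inhibition.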

[13] = target: Rap guanine nucleotide exchange factor 3 (Homo sapiens) (UniProt O95398); assay: Confirmatory qHTS for agonist of cAMP-regulated guanine nucleotide exchange factor 3 (EPAC1) (AID 1645881);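 further: EPAC1 catalysed release of BODIPY-GDP from Rap1B seen as fluorescence loss; nearly all actives have a fitted effect of over 75% in size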
Chain of Rap guanine nucleotide exchange factor 3 (Homo sapiens) (O95398 whole entry, looked up): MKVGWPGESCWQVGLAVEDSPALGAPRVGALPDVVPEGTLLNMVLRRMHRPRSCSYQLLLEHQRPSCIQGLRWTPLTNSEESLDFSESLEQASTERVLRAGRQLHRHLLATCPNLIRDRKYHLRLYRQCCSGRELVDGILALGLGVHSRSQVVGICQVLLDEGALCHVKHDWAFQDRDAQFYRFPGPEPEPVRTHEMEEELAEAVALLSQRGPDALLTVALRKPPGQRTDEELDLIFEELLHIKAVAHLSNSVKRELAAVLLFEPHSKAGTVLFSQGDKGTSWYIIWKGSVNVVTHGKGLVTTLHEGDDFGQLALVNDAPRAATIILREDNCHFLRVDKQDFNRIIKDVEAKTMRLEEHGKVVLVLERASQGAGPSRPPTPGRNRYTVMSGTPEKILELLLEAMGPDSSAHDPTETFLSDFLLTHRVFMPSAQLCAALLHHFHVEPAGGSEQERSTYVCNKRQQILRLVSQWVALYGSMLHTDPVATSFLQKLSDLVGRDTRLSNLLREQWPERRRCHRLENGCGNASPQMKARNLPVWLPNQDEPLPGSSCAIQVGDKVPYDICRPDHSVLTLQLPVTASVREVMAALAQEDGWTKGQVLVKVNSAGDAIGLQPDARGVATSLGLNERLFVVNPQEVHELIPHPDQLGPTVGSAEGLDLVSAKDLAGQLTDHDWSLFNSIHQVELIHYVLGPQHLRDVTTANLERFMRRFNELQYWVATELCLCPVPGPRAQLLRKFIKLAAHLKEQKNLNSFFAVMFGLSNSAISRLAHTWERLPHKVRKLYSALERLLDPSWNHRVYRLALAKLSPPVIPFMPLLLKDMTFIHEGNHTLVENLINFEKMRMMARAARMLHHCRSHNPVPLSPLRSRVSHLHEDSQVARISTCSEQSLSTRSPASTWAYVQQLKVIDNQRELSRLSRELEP

[14] = target: Rap guanine nucleotide exchange factor 4 (Homo sapiens) (UniProt Q8WZA2); assay: Confirmatory qHTS for agonist of cAMP-regulated guanine nucleotide exchange factor 4 (EPAC2) (AID 1645884);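 further: nucleotide exchange releases bodipy-GDP from Rap1 and this lowers its fluorescence; nearly all actives have a fitted effect of over 65% in size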
Chain of Rap guanine nucleotide exchange factor 4 (Homo sapiens) (Q8WZA2 whole entry, looked up): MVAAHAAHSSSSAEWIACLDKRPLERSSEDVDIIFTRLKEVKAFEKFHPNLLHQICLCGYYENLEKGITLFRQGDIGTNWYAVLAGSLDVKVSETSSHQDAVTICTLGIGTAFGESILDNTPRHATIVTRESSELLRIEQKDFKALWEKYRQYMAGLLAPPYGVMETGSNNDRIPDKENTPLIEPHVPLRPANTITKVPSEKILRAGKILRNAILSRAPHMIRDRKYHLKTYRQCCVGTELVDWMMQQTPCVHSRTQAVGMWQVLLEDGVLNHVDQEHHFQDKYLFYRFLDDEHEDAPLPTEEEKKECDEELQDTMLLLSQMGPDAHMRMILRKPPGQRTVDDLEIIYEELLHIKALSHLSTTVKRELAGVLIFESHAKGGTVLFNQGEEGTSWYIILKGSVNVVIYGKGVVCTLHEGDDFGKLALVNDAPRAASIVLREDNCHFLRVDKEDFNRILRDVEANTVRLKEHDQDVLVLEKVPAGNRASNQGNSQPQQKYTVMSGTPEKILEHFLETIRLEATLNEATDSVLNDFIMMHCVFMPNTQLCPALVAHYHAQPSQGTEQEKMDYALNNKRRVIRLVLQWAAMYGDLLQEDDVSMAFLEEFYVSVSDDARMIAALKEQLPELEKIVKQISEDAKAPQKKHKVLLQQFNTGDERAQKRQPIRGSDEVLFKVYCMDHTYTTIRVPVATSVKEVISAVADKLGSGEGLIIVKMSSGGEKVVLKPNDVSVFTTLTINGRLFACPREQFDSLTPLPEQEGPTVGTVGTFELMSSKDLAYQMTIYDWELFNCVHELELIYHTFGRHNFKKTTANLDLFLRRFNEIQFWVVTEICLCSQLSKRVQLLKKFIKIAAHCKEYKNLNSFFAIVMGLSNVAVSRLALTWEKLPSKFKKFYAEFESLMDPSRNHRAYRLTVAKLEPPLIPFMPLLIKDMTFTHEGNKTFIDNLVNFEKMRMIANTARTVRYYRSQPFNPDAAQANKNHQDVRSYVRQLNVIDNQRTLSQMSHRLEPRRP

[15] = target: Rap guanine nucleotide exchange factor 4 (Homo sapiens) (UniProt Q8WZA2); assay: Confirmatory qHTS for antagonist of cAMP-regulated guanine nucleotide exchange factor 4 (EPAC2) (AID 1645885); further: nearly all actives have a fitted effect of over 25% in size; further: potency means the concentration at half of the fitted maximal effect
[16] = Cell Viability qHTS for small molecule stabilizers of the endoplasmic reticulum resident proteome (AID 1508629); conditions: cell viability counter-screen, 100 nM thapsigargin for final 4 h;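 further: human SH-SY5Y neuroblastoma cells carrying the GLuc-SERCaMP reporter; compound exposure about 46 h in total before the viability read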

Which Potency [1] does the source give for `C1CCC(N=C(NC23CC4CC(CC(C4)C2)C3)N2CCOCC2)CC1` here?
Its Potency is “inactive”.

What about the activity, negative = inhibition [2] of the same molecule?
The activity, negative = inhibition was 17.1%.

And the Potency [3]?
The Potency was “inactive”.

What about the Potency [4] of the same molecule?
Its Potency is “inactive”.

And the outcome [5]?
Its outcome is “inactive”.

And the Potency [6]?
Its Potency is 7.08 µM (active).

And the outcome [7]?
Its outcome is “inactive”.

What about the outcome [8] of the same molecule?
The outcome was “inactive”.

What about the Potency [9] of the same molecule?
The Potency was “inactive”.

Which Potency [1] does the source give for `Nc1c(S(=O)(=O)O)cc(Nc2ccc(Nc3nc(Cl)nc(Nc4ccc(S(=O)(=O)O)cc4)n3)c(S(=O)(=O)O)c2)c2c1C(=O)c1ccccc1C2=O` here?
The Potency was 15.8 µM (active).

And the Potency [3]?
Its Potency is “inactive”.

What about the Potency [4] of the same molecule?
The Potency was “inactive”.

And the Potency [10]?
Its Potency is 0.631 µM (active).

What about the Potency [11] of the same molecule?
Its Potency is 6.31 µM (active).

What about the Potency [12] of the same molecule?
Its Potency is 2.39 µM (active).

And the outcome [13]?
The outcome was “inactive”.

And the outcome [14]?
Its outcome is “inactive”.

And the Potency [15]?
Its Potency is 22.1 µM (active).

With `O=C1c2ccccc2C(=O)c2c(NCCc3ccc(O)cc3)ccc(NCCc3ccc(O)cc3)c21` as the molecule, how does the max response [16] read?
The max response was -20.2%.

With `C[C@H](Cc1ccccc1)Nc1ncnc2c1ncn2[C@@H]1O[C@H](CO)[C@@H](O)[C@H]1O` as the molecule, how does the Potency [12] read?
The Potency was “inactive”.

Which outcome [5] does the source give for `Oc1cc2c(c(Cl)c1O)CCNCC2c1ccccc1` (configuration not stated) here?
The outcome was “inactive”.

With `COC(=O)CCC(=O)OC1(C)C(=O)C=C2C=C(C3CC3)N(CCCOC(C)C)C=C2C1=O` (configuration not stated) as the molecule, how does the outcome [13] read?
Its outcome is “inactive”.

And the outcome [14]?
Its outcome is “inactive”.

What about the Potency [15] of the same molecule?
The Potency was “inactive”.

Which results are given for `CCCCC1=CC2=CC(=O)C(C)(OC(=O)CCc3ccccc3)C(=O)C2=CO1` (configuration not stated)?
outcome [13]: inactive; activation [14]: 0% [at 17.1 µM]; activity change, negative = inhibition [15]: 20.8% [at 12.7 µM]
